Test results published in PubChem BioAssay (NCI).
This is part of a sample that, as a whole, favours compounds with a hit. Of some 83,000 tested, about 20% had one in any assay.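 Step 1: grow cells in 96-well plates. Step 2: add test compound at a single concentration. Step 3: incubate 48 h. Step 4: record percent growth.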 A number with no mark means an inactive call. The source made the active and inactive calls. The calls were made as follows: active = growth percent below 10; inactive = the rest.

Assays:
Assay in all cases: NCI-60 one-dose screen, 48 h (100 = growth as untreated, 0 = no growth, -100 = all killed)
HCT-15 colon = conditions: 10 µM unless noted
HT29 colon = conditions: 10 µM unless noted
SNB-75 CNS = conditions: 10 µM unless noted
SNB-19 CNS = conditions: 10 µM unless noted
U251 CNS = conditions: 10 µM unless noted
PC-3 prostate = conditions: 10 µM unless noted
UACC-62 melanoma = conditions: 10 µM unless noted
LOX IMVI melanoma = conditions: 10 µM unless noted
SK-MEL-28 melanoma = conditions: 10 µM unless noted
SK-MEL-2 melanoma = conditions: 10 µM unless noted
EKVX NSCLC = conditions: 10 µM unless noted
SN12C renal = conditions: 10 µM unless noted
UO-31 renal = conditions: 10 µM unless noted
TK-10 renal = conditions: 10 µM unless noted
ACHN renal = conditions: 10 µM unless noted
CAKI-1 renal = conditions: 10 µM unless noted
A498 renal = conditions: 10 µM
HL-60(TB) leukemia = conditions: 10 µM unless noted
CCRF-CEM leukemia = conditions: 10 µM unless noted
SK-MEL-5 melanoma = conditions: 10 µM unless noted

SMILES	growth (HCT-15 colon)	growth (HT29 colon)	growth (SNB-75 CNS)	growth (SNB-19 CNS)	growth (U251 CNS)	growth (PC-3 prostate)	growth (UACC-62 melanoma)	growth (LOX IMVI melanoma)	growth (SK-MEL-28 melanoma)	growth (SK-MEL-2 melanoma)	growth (EKVX NSCLC)	growth (SN12C renal)	growth (UO-31 renal)	growth (TK-10 renal)	growth (ACHN renal)	growth (CAKI-1 renal)	growth (A498 renal)	growth (HL-60(TB) leukemia)	growth (CCRF-CEM leukemia)	growth (SK-MEL-5 melanoma)
CC(C)=CC1C(C(=O)OCc2cccc(Oc3ccccc3)c2)C1(C)C (configuration not stated)	98.9%	86.5%	115%	98.4%	98.6%	92.8%	78.4%	93.4%	119%	108%	82.4%	94.5%	76.5%	96.6%	91.6%	59.6%	69.6%	119%	102%	–
CC(=O)c1ccc(C(=O)NCC2CCC3(CC2)OOC2(CCCCC2)OO3)cc1	82.5%	83.4%	99.8%	96.9%	64.4%	71%	80.9%	35.3%	95.5%	76.7%	-1.77% (active)	78%	-78.4% (active)	86.3%	64.6%	-29.9% (active)	89.2%	19.6%	31.9%	–
CC(=O)/C=C/c1ccc2c(c1)OCO2	99.7%	106%	79.2%	84.6%	–	95.8%	–	109%	107%	107%	–	98.1%	100%	99.7%	97.5%	91.5%	118%	104%	94.1%	100%
O=C(CC1(O)C(=O)N(Cc2ccccc2)c2ccc(F)cc21)c1ccc(C(=O)NCC2CCC3(CC2)OOC2(CCCCC2)OO3)cc1 (configuration not stated)	-14.3% (active)	-70.2% (active)	-62.1% (active)	16.8%	-80.1% (active)	-58.8% (active)	-12.5% (active)	-84.5% (active)	51.5%	-12.9% (active)	-68.5% (active)	-59.5% (active)	-76.3% (active)	-93.6% (active)	-80.7% (active)	-87.1% (active)	-88.5% (active)	-57.5% (active)	-36.9% (active)	–
O=[N+]([O-])c1ccc(OP(=O)(CCl)N(CCCl)CCCl)cc1 (configuration not stated)	90.3%	86.8%	77.7%	111%	96.1%	–	104%	–	106%	81.9%	–	112%	84.4%	99.6%	101%	95.2%	109%	94.4%	–	107%
CCOP(=O)(Nc1ccc2c(c1)/C(=N/NC(N)=S)c1ccccc1-2)OCC	96.5%	–	80.6%	94.5%	94.8%	94.4%	77.7%	88.9%	116%	110%	92.9%	81.9%	91.8%	104%	89.9%	97.4%	96.3%	–	85.6%	84.4%
COc1ccc(/C=C\c2cc(OC)c(OC)c(OC)c2)cc1NS(=O)(=O)c1ccc(Cl)cc1	54.2%	75.7%	–	87.2%	77.8%	42.7%	45.1%	71.3%	53%	69.5%	–	79.8%	55.1%	80.2%	62.2%	42.8%	47%	54.1%	78%	51.6%
Clc1ccc(N2COOC3(OOC2)C2CC4CC(C2)CC3C4)cc1	64%	60%	–	74.3%	28.4%	53.7%	39.4%	-83.1% (active)	103%	87.4%	64.2%	66.9%	-92.1% (active)	27.2%	29.4%	52.3%	–	-58% (active)	-50.3% (active)	55.5%
C1CCC2(CC1)OOCNCOO2	99.3%	97.7%	–	113%	105%	98%	113%	-76.6% (active)	110%	102%	99%	110%	93.6%	91.3%	110%	93.1%	97.4%	71.7%	99.5%	93.5%
CC(C)[C@@H]1NC(=O)[C@]2(C)CSC(=N2)c2csc(n2)CNC(=O)C[C@@H](/C=C/CCS)OC1=O	58.6%	–	29.1%	22.3%	-62.1% (active)	17%	-42.2% (active)	-93.1% (active)	5.48% (active)	-28.2% (active)	32.4%	31.7%	10.4%	–	5.8% (active)	–	-74.8% (active)	–	9.97% (active)	-81.2% (active)
CCCCCCC(=O)NC1=C(N2CC2)C(=O)C(NC(=O)CCCCCC)=C(N2CC2)C1=O	69%	19.2%	–	60.6%	52.1%	35.4%	30.6%	33.5%	81.5%	73%	78.3%	41.7%	43.1%	75.5%	32.9%	45.6%	66.9%	16.8%	50.7%	52.4%
CCOC(=O)CCC(NC(=O)C(Cc1ccc(N(CCCl)CCCl)cc1)NC=O)C(=O)OCC (configuration not stated)	36.3%	62.3%	30.3%	–	48.4%	71.7%	-37.7% (active)	-78.3% (active)	-29.9% (active)	-64.3% (active)	55.4%	3.28% (active)	–	111%	-33.9% (active)	10.5%	128%	9.37% (active)	17.6%	-70.1% (active)
Cn1cccc1C1CC(=O)N(CCC[Se]C#N)C1=O (configuration not stated)	-56.5% (active)	7.03% (active)	–	-65.2% (active)	-85.5% (active)	6.15% (active)	27%	-66.8% (active)	-6.1% (active)	-35.2% (active)	-65.3% (active)	-3.67% (active)	-75.9% (active)	-69.5% (active)	–	-80.1% (active)	–	-42.8% (active)	13.8%	-51.9% (active)
CCCCC1(CCC)C(=O)NC(=S)NC1=O	93.7%	105%	77.5%	–	95.9%	80.4%	104%	103%	108%	91.2%	102%	–	85.7%	118%	94.8%	97.2%	129%	95.5%	115%	104%
O=C1CN=C(c2ccc(Cl)cc2)c2sccc2N1	98.6%	100%	–	96.6%	101%	98.6%	91.6%	95.3%	105%	107%	–	96.2%	84.6%	99.7%	104%	97.9%	102%	98.3%	97.4%	99.5%
CCN(CC)c1ccc2c(c1)OC(N)=C(C#N)C2c1cc(OC)c2c(c1)OCO2 (configuration not stated)	16.1%	-9.44% (active)	–	40.1%	12.5%	30.9%	–	–	72.2%	–	41.7%	15.1%	34.7%	59.3%	21.4%	32.7%	–	13%	–	-29.6% (active)
COc1cc2c(=O)n(C3CCCCCCC3)c3c4cc[nH]c4ncc3c2cc1OC	62.4%	66.8%	–	55.2%	12.7%	65.8%	89.1%	41.5%	85.5%	78.7%	71.6%	49.8%	22.5%	30.8%	40.9%	54.6%	4.93% (active)	57.6%	44.9%	64.2%
